Test results taken from PubChem BioAssay AID1159580 (chemical genetic matrix, 2015).
In all, about 5,500 compounds went through this assay and about 2,000 (36%) were called active. About 18% were inconclusive and are not listed. Cut-off read from the data, not from the text of the source: active = normalized growth mostly below about 0.91 (no sharp cut-off); inconclusive = no clear call, values can overlap the other calls; inactive = mostly above about 0.92. This is one part of the list.

Test: chemical genetic growth profiling, strain panel (AID 1159580);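 note: tested at 20 µM; growth read once vehicle control cultures reached saturation at 30 °C; 1 = growth at the plate median or of vehicle wells; lower values mean less growth of the strain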
Conditions: growth OD

Measured: normalized growth

CC(C)CC1C(=O)N2CCC[C@H]2C2(O)O[C@](NC(=O)C3C=C4c5cccc6[nH]c(Br)c(c56)C[C@H]4N(C)C3)(C(C)C)C(=O)N12 (stereo partly specified)
inactive: S. cerevisiae deletion strains, locus YKL009W, strain mrt4, stronger effect = lower value 0.983 | S. cerevisiae deletion strains, locus YKL068W, stronger effect = lower value 0.97 | S. cerevisiae deletion strains, locus YKL085W, strain MDH1 (second series), stronger effect = lower value 0.963 | S. cerevisiae deletion strains, locus YKL085W, strain MDH1, stronger effect = lower value 0.963 | S. cerevisiae deletion strains, locus YKL160W, strain elf1, stronger effect = lower value 0.993 | S. cerevisiae deletion strains, locus YKL190W, strain CNB1, stronger effect = lower value 0.979 | S. cerevisiae deletion strains, locus YKR001C, strain vps1, stronger effect = lower value 0.989 | S. cerevisiae deletion strains, locus YKR026C, strain gcn3, stronger effect = lower value 0.998 | S. cerevisiae deletion strains, locus YKR091W, strain srl3, stronger effect = lower value 0.979 | S. cerevisiae deletion strains, locus YLL001W, strain dnm1, stronger effect = lower value 0.988 | S. cerevisiae deletion strains, locus YLL026W, stronger effect = lower value 0.977 | S. cerevisiae deletion strains, locus YLL041C, strain sdh2, stronger effect = lower value 0.982 | S. cerevisiae deletion strains, locus YLR027C, strain aat2, stronger effect = lower value 0.977 | S. cerevisiae deletion strains, locus YLR039C, strain RIC1, stronger effect = lower value 0.905 | S. cerevisiae deletion strains, locus YLR058C, strain SHM2, stronger effect = lower value 0.988 | S. cerevisiae deletion strains, locus YLR102C, strain apc9, stronger effect = lower value 0.973 | S. cerevisiae deletion strains, locus YLR113W, strain HOG1, stronger effect = lower value 0.945 | S. cerevisiae deletion strains, locus YLR221C, strain rsa3, stronger effect = lower value 0.983 | S. cerevisiae deletion strains, locus YLR258W, strain gsy2, stronger effect = lower value 0.997 | S. cerevisiae deletion strains, locus YLR262C, strain YPT6 (second series), stronger effect = lower value 0.944 | S. cerevisiae deletion strains, locus YLR262C, strain YPT6, stronger effect = lower value 0.951 | S. cerevisiae deletion strains, locus YLR268W, strain sec22, stronger effect = lower value 0.98 | S. cerevisiae deletion strains, locus YLR320W, strain mms22, stronger effect = lower value 0.982 | S. cerevisiae deletion strains, locus YLR330W, strain CHS5, stronger effect = lower value 0.975 | S. cerevisiae deletion strains, locus YLR342W, strain FKS1 (second series), stronger effect = lower value 0.995 | S. cerevisiae deletion strains, locus YLR342W, strain FKS1, stronger effect = lower value 0.983 | S. cerevisiae deletion strains, locus YLR357W, strain rsc2, stronger effect = lower value 0.933 | S. cerevisiae deletion strains, locus YLR370C, strain arc18, stronger effect = lower value 0.966 | S. cerevisiae deletion strains, locus YLR371W, strain rom2, stronger effect = lower value 0.977 | S. cerevisiae deletion strains, locus YLR384C, strain iki3, stronger effect = lower value 0.987 | S. cerevisiae deletion strains, locus YLR418C, strain cdc73, stronger effect = lower value 0.978 | S. cerevisiae deletion strains, locus YML016C, strain PPZ1, stronger effect = lower value 0.983 | S. cerevisiae deletion strains, locus YML032C, strain rad52, stronger effect = lower value 0.982 | S. cerevisiae deletion strains, locus YML120C, strain ndi1, stronger effect = lower value 0.992 | S. cerevisiae deletion strains, locus YML124C, strain tub3, stronger effect = lower value 0.973 | S. cerevisiae deletion strains, locus YMR058W, strain fet3, stronger effect = lower value 0.973 | S. cerevisiae deletion strains, locus YMR078C, strain ctf18, stronger effect = lower value 0.98 | S. cerevisiae deletion strains, locus YMR125W, strain sto1, stronger effect = lower value 0.99 | S. cerevisiae deletion strains, locus YMR129W, stronger effect = lower value 0.977 | S. cerevisiae deletion strains, locus YMR205C, strain PFK2, stronger effect = lower value 0.97 | S. cerevisiae deletion strains, locus YMR223W, strain ubp8, stronger effect = lower value 0.986 | S. cerevisiae deletion strains, locus YMR231W, strain pep5, stronger effect = lower value 0.99 | S. cerevisiae deletion strains, locus YMR263W, strain SAP30, stronger effect = lower value 0.981 | S. cerevisiae deletion strains, locus YMR307W, strain GAS1, stronger effect = lower value 1.07 | S. cerevisiae deletion strains, locus YNL067W, strain RPL9B, stronger effect = lower value 0.988 | S. cerevisiae deletion strains, locus YNL071W, strain lat1, stronger effect = lower value 0.993 | S. cerevisiae deletion strains, locus YNL128W, strain TEP1, stronger effect = lower value 0.97 | S. cerevisiae deletion strains, locus YNL153C, strain GIM3, stronger effect = lower value 0.986 | S. cerevisiae deletion strains, locus YNL183C, strain NPR1, stronger effect = lower value 0.938 | S. cerevisiae deletion strains, locus YNL209W, strain ssb2, stronger effect = lower value 0.989 | S. cerevisiae deletion strains, locus YNL233W, strain BNI4, stronger effect = lower value 0.986 | S. cerevisiae deletion strains, locus YNL248C, strain rpa49, stronger effect = lower value 0.993 | S. cerevisiae deletion strains, locus YNL250W, strain rad50, stronger effect = lower value 0.952 | S. cerevisiae deletion strains, locus YNL271C, strain bni1, stronger effect = lower value 0.976 | S. cerevisiae deletion strains, locus YNL298W, strain CLA4, stronger effect = lower value 0.986 | S. cerevisiae deletion strains, locus YNL307C, strain MCK1, stronger effect = lower value 0.981 | S. cerevisiae deletion strains, locus YNL322C, strain KRE1 (second series), stronger effect = lower value 0.992 | S. cerevisiae deletion strains, locus YNL322C, strain KRE1, stronger effect = lower value 0.978 | S. cerevisiae deletion strains, locus YNR049C, strain mso1, stronger effect = lower value 0.971 | S. cerevisiae deletion strains, locus YNR052C, strain pop2, stronger effect = lower value 1 | S. cerevisiae deletion strains, locus YOL006C, strain TOP1, stronger effect = lower value 1.02 | S. cerevisiae deletion strains, locus YOL012C, strain htz1 0.94 | S. cerevisiae deletion strains, locus YOL147C, strain pex11, stronger effect = lower value 0.969 | S. cerevisiae deletion strains, locus YOR001W, strain rrp6, stronger effect = lower value 0.997 | S. cerevisiae deletion strains, locus YOR061W, strain CKA2, stronger effect = lower value 0.98 | S. cerevisiae deletion strains, locus YOR069W, strain VPS5, stronger effect = lower value 0.983 | S. cerevisiae deletion strains, locus YOR070C, strain gyp1, stronger effect = lower value 0.985 | S. cerevisiae deletion strains, locus YOR080W, strain dia2, stronger effect = lower value 0.974 | S. cerevisiae deletion strains, locus YOR083W, strain WHI5, stronger effect = lower value 0.995 | S. cerevisiae deletion strains, locus YOR106W, strain vam3, stronger effect = lower value 1.07 | S. cerevisiae deletion strains, locus YOR136W, strain idh2, stronger effect = lower value 0.987 | S. cerevisiae deletion strains, locus YOR144C, strain elg1, stronger effect = lower value 0.979 | S. cerevisiae deletion strains, locus YOR184W, strain ser1, stronger effect = lower value 0.995 | S. cerevisiae deletion strains, locus YOR231W, strain MKK1, stronger effect = lower value 0.981 | S. cerevisiae deletion strains, locus YOR265W, strain rbl2, stronger effect = lower value 0.971 | S. cerevisiae deletion strains, locus YOR270C, strain vph1, stronger effect = lower value 1.07 | S. cerevisiae deletion strains, locus YOR290C, strain snf2, stronger effect = lower value 0.977 | S. cerevisiae deletion strains, locus YOR316C, strain cot1, stronger effect = lower value 0.976 | S. cerevisiae deletion strains, locus YPL051W, strain arl3, stronger effect = lower value 0.985 | S. cerevisiae deletion strains, locus YPL055C, strain LGE1, stronger effect = lower value 1 | S. cerevisiae deletion strains, locus YPL078C, strain atp4, stronger effect = lower value 0.984 | S. cerevisiae deletion strains, locus YPL106C, strain sse1, stronger effect = lower value 0.941 | S. cerevisiae deletion strains, locus YPL240C, strain hsp82, stronger effect = lower value 0.99 | S. cerevisiae deletion strains, locus YPL241C, strain CIN2, stronger effect = lower value 0.988 | S. cerevisiae deletion strains, locus YPL256C, strain CLN2, stronger effect = lower value 0.99 | S. cerevisiae deletion strains, locus YPR119W, strain clb2, stronger effect = lower value 0.988 | S. cerevisiae deletion strains, locus YPR141C, strain kar3, stronger effect = lower value 0.938 | S. cerevisiae deletion strains, locus YPR163C, strain tif3, stronger effect = lower value 0.975 | S. cerevisiae deletion strains, locus YPR167C, strain met16, stronger effect = lower value 0.97 | S. cerevisiae deletion strains, strain wtn01, stronger effect = lower value 0.975 | S. cerevisiae strains, strain wild type, stronger effect = lower value 0.983
